From PubChem BioAssay AID1159580 (chemical genetic matrix, 2015)
Hit rate of the full screen: of about 5,500 compounds, about 2,000 (36%) were called active. Roughly 18% stayed inconclusive and do not appear here. This is one part of the list. A number with no mark means an inactive call. Cut-off read from the data, not from the text of the source: active = normalized growth mostly below about 0.91 (no sharp cut-off); inconclusive = no clear call, values can overlap the other calls; inactive = mostly above about 0.92.

Assay: chemical genetic growth profiling, strain panel (AID 1159580);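 note: tested at 20 µM; growth read once vehicle control cultures reached saturation at 30 °C; 1 = growth at the plate median or of vehicle wells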
Conditions: S. cerevisiae deletion strains, growth OD

Question: For CCCCC/C=C\C/C=C\C/C=C\C/C=C\CCCC(=O)O, which normalized growth (locus YAL013W, strain DEP1, stronger effect = lower value) is on record?
Answer: 0.987

Question: And the normalized growth (locus YAL021C, strain ccr4, stronger effect = lower value)?
Answer: 0.986

Question: And the normalized growth (locus YAL026C, strain drs2, stronger effect = lower value)?
Answer: 0.831 (active)

Question: What about the normalized growth (locus YAL030W, strain snc1, stronger effect = lower value) of the same molecule?
Answer: 0.978

Question: What about the normalized growth (locus YBL061C, strain skt5, stronger effect = lower value) of the same molecule?
Answer: 0.962

Question: And the normalized growth (locus YBR009C, strain hhf1, stronger effect = lower value)?
Answer: 0.952

Question: And the normalized growth (locus YBR021W, strain FUR4, stronger effect = lower value)?
Answer: 0.95

Question: What about the normalized growth (locus YBR023C, strain chs3, stronger effect = lower value) of the same molecule?
Answer: 0.963

Question: What about the normalized growth (locus YBR171W, strain sec66, stronger effect = lower value) of the same molecule?
Answer: 0.979

Question: And the normalized growth (locus YBR229C, strain ROT2, stronger effect = lower value)?
Answer: 0.994

Question: What about the normalized growth (locus YBR231C, strain swc5, stronger effect = lower value) of the same molecule?
Answer: 0.975

Question: And the normalized growth (locus YBR279W, strain paf1, stronger effect = lower value)?
Answer: 0.976

Question: And the normalized growth (locus YCL011C, strain gbp2, stronger effect = lower value)?
Answer: 0.971

Question: And the normalized growth (locus YCL016C, strain dcc1, stronger effect = lower value)?
Answer: 0.974

Question: And the normalized growth (locus YCL029C, strain bik1, stronger effect = lower value)?
Answer: 0.986

Question: And the normalized growth (locus YCL061C, strain MRC1, stronger effect = lower value)?
Answer: 0.975

Question: What about the normalized growth (locus YCL069W, strain vba3, stronger effect = lower value) of the same molecule?
Answer: 0.969

Question: And the normalized growth (locus YCR088W, strain abp1, stronger effect = lower value)?
Answer: 0.975

Question: And the normalized growth (locus YDL005C, strain med2, stronger effect = lower value)?
Answer: 0.984

Question: What about the normalized growth (locus YDL035C, strain GPR1, stronger effect = lower value) of the same molecule?
Answer: 0.953

Question: What about the normalized growth (locus YDL040C, strain nat1, stronger effect = lower value) of the same molecule?
Answer: 0.97

Question: What about the normalized growth (locus YDL074C, strain BRE1, stronger effect = lower value) of the same molecule?
Answer: 0.916

Question: What about the normalized growth (locus YDL101C, strain DUN1, stronger effect = lower value) of the same molecule?
Answer: 0.989

Question: What about the normalized growth (locus YDL134C, strain PPH21, stronger effect = lower value) of the same molecule?
Answer: 0.984

Question: And the normalized growth (locus YDL185W, strain tfp1, stronger effect = lower value)?
Answer: 0.974

Question: And the normalized growth (locus YDL192W, strain arf1, stronger effect = lower value)?
Answer: 0.965

Question: What about the normalized growth (locus YDR001C, strain nth1, stronger effect = lower value) of the same molecule?
Answer: 0.972

Question: What about the normalized growth (locus YDR069C, strain doa4, stronger effect = lower value) of the same molecule?
Answer: 0.993

Question: And the normalized growth (locus YDR101C, strain arx1, stronger effect = lower value)?
Answer: 0.968

Question: And the normalized growth (locus YDR137W, strain rgp1, stronger effect = lower value)?
Answer: 0.846 (active)

Question: What about the normalized growth (locus YDR150W, strain NUM1, stronger effect = lower value) of the same molecule?
Answer: 0.99

Question: And the normalized growth (locus YDR159W, strain sac3, stronger effect = lower value)?
Answer: 0.926

Question: And the normalized growth (locus YDR162C, strain NBP2, stronger effect = lower value)?
Answer: 0.967

Question: What about the normalized growth (locus YDR195W, strain ref2) of the same molecule?
Answer: 1.01

Question: What about the normalized growth (locus YDR297W, strain sur2, stronger effect = lower value) of the same molecule?
Answer: 0.972

Question: What about the normalized growth (locus YDR318W, strain mcm21, stronger effect = lower value) of the same molecule?
Answer: 0.957

Question: And the normalized growth (locus YDR334W, strain swr1, stronger effect = lower value)?
Answer: 0.969

Question: And the normalized growth (locus YDR335W, strain msn5, stronger effect = lower value)?
Answer: 0.971

Question: What about the normalized growth (locus YDR388W, stronger effect = lower value) of the same molecule?
Answer: 0.979

Question: What about the normalized growth (locus YDR392W, strain spt3, stronger effect = lower value) of the same molecule?
Answer: 0.474 (active)

Question: And the normalized growth (locus YDR502C, strain sam2, stronger effect = lower value)?
Answer: 0.977

Question: What about the normalized growth (locus YEL003W, strain gim4, stronger effect = lower value) of the same molecule?
Answer: 0.975

Question: What about the normalized growth (locus YEL037C, strain rad23, stronger effect = lower value) of the same molecule?
Answer: 0.974

Question: And the normalized growth (locus YEL061C, strain CIN8 (second series), stronger effect = lower value)?
Answer: 0.966

Question: What about the normalized growth (locus YEL061C, strain CIN8, stronger effect = lower value) of the same molecule?
Answer: 0.982

Question: What about the normalized growth (locus YER015W, strain faa2, stronger effect = lower value) of the same molecule?
Answer: 0.973

Question: What about the normalized growth (locus YER016W, strain bim1, stronger effect = lower value) of the same molecule?
Answer: 0.978

Question: What about the normalized growth (locus YER110C, stronger effect = lower value) of the same molecule?
Answer: 0.976

Question: And the normalized growth (locus YER111C, strain swi4, stronger effect = lower value)?
Answer: 0.963

Question: What about the normalized growth (locus YER155C, strain BEM2 (second series), stronger effect = lower value) of the same molecule?
Answer: 0.746 (active)

Question: And the normalized growth (locus YER155C, strain BEM2, stronger effect = lower value)?
Answer: 0.984

Question: What about the normalized growth (locus YER167W, strain BCK2, stronger effect = lower value) of the same molecule?
Answer: 0.945

Question: And the normalized growth (locus YFR010W, strain ubp6, stronger effect = lower value)?
Answer: 0.974

Question: And the normalized growth (locus YGL078C, strain dbp3, stronger effect = lower value)?
Answer: 0.951

Question: And the normalized growth (locus YGL086W, strain mad1, stronger effect = lower value)?
Answer: 0.976

Question: And the normalized growth (locus YGL167C, strain pmr1, stronger effect = lower value)?
Answer: 0.958

Question: What about the normalized growth (locus YGL173C, strain kem1, stronger effect = lower value) of the same molecule?
Answer: 0.96

Question: And the normalized growth (locus YGL227W, strain vid30, stronger effect = lower value)?
Answer: 0.988

Question: What about the normalized growth (locus YGL240W, strain doc1, stronger effect = lower value) of the same molecule?
Answer: 0.963

Question: What about the normalized growth (locus YGL248W, strain PDE1, stronger effect = lower value) of the same molecule?
Answer: 0.985

Question: What about the normalized growth (locus YGL253W, strain hxk2, stronger effect = lower value) of the same molecule?
Answer: 0.974

Question: And the normalized growth (locus YGR078C, strain PAC10, stronger effect = lower value)?
Answer: 0.945

Question: And the normalized growth (locus YGR135W, strain pre9, stronger effect = lower value)?
Answer: 0.971

Question: What about the normalized growth (locus YGR229C, strain SMI1, stronger effect = lower value) of the same molecule?
Answer: 0.877

Question: What about the normalized growth (locus YGR252W, strain gcn5, stronger effect = lower value) of the same molecule?
Answer: 1.01

Question: And the normalized growth (locus YHR013C, strain ard1, stronger effect = lower value)?
Answer: 0.855

Question: And the normalized growth (locus YHR027C, strain rpn1, stronger effect = lower value)?
Answer: 0.981

Question: What about the normalized growth (locus YHR030C, strain SLT2, stronger effect = lower value) of the same molecule?
Answer: 0.97

Question: And the normalized growth (locus YHR079C, strain IRE1 (second series), stronger effect = lower value)?
Answer: 0.967

Question: And the normalized growth (locus YHR094C, strain hxt1, stronger effect = lower value)?
Answer: 0.947

Question: And the normalized growth (locus YHR129C, strain ARP1, stronger effect = lower value)?
Answer: 0.992

Question: What about the normalized growth (locus YHR142W, strain chs7, stronger effect = lower value) of the same molecule?
Answer: 0.931

Question: And the normalized growth (locus YHR200W, strain rpn10, stronger effect = lower value)?
Answer: 0.987

Question: And the normalized growth (locus YIL066C, strain RNR3, stronger effect = lower value)?
Answer: 0.977

Question: And the normalized growth (locus YIL073C, strain SPO22, stronger effect = lower value)?
Answer: 0.862

Question: What about the normalized growth (locus YIR030C, strain dcg1, stronger effect = lower value) of the same molecule?
Answer: 0.985

Question: What about the normalized growth (locus YJL092W, strain hpr5, stronger effect = lower value) of the same molecule?
Answer: 0.978

Question: And the normalized growth (locus YJL095W, strain BCK1 (second series), stronger effect = lower value)?
Answer: 0.972

Question: What about the normalized growth (locus YJL095W, strain BCK1, stronger effect = lower value) of the same molecule?
Answer: 0.92

Question: And the normalized growth (locus YJL115W, strain asf1, stronger effect = lower value)?
Answer: 0.97

Question: And the normalized growth (locus YJL129C, strain trk1, stronger effect = lower value)?
Answer: 0.929

Question: What about the normalized growth (locus YJL134W, strain LCB3, stronger effect = lower value) of the same molecule?
Answer: 1.02

Question: And the normalized growth (locus YJL154C, strain vps35, stronger effect = lower value)?
Answer: 0.979

Question: What about the normalized growth (locus YJL164C, strain tpk1, stronger effect = lower value) of the same molecule?
Answer: 0.97

Question: What about the normalized growth (locus YJL166W, strain qcr8, stronger effect = lower value) of the same molecule?
Answer: 0.959

Question: And the normalized growth (locus YJL168C, strain set2, stronger effect = lower value)?
Answer: 0.986

Question: And the normalized growth (locus YJL187C, strain SWE1 (second series), stronger effect = lower value)?
Answer: 0.983

Question: And the normalized growth (locus YJL187C, strain SWE1, stronger effect = lower value)?
Answer: 0.978
